Results reported in PubChem BioAssay (Tox21).
Records with an inconclusive call do not appear. A call without a number means that no potency is given here. Calls of active or inactive are those of the source. Calls come from the whole dose curve; as a rule, active = well fitted cell-killing curve with a large enough effect in the repeat runs; inconclusive = weak or mixed curves, or effect the other way; inactive = no such curve, though single readings can be large or run the other way.

test: qHTS assay to identify small molecule antagonists of the thyroid receptor (TR) signaling pathway - cell viability counter screen (AID 743064); conditions: GH3.TRE-Luc viability, CellTiter-Fluor, 24 h; series mostly up to 70.3 µM; note: nearly all actives have a fitted effect of over 50% in size
Source text: National Center for Advancing Translational Sciences [NCATS]
NIH Chemical Genomics Center [NCGC]
U.S. Environmental Protection Agency [EPA]
National Institutes of Environmental Health Sciences [NIEHS]
National Toxicology Program [NTP]
U.S. Food and Drug Administration [FDA]
Thyroid receptor (TR), a nuclear hormone receptor, plays an important role in development, proliferation, differentiation, metabolism, brain function, and cardiovascular system. […] To profile the Tox21 10K compound library in TR signaling, a cell-based GH3-TRE-Luc assay (GH3.TRE-Luc cell line, developed by the laboratory of Dr. Albertinka J. Murk, Wageningen University) was used to measure the inhibition of TR. GH3 (rat pituitary tumor) cells stably expressing a TR activity sensor consisting of two TR response elements and a luciferase reporter gene. The cytotoxicity of the Tox21 compound library against the GH3.TRE-Luc cell line was tested in parallel by measuring the cell viability using CellTiter-Fluor assay (Promega, Madison, WI) in the same wells.
Tox21 Assay Protocol Summary:
GH3.TRE-Luc cells were dispensed at 1500 cells/4 uL/well into 1536-well white solid bottom plates using a Multidrop Combi dispenser (Thermo Fisher Scientific Inc., Waltham, MA). After the assay plates were incubated at 37 C for 4 hours, 23 nL of library compound or DMSO controls was transferred to the assay plates by a pintool station (Kalypsys, San Diego, CA), followed by addition of 1 ul of T3 (1 nM, final concentration in the wells) to stimulate TR transactivation. The assay plates were incubated at 37 C for 23.5 h, and then 1 uL of CellTiter-Fluor reagent (Promega, Madision, WI) of measuring cytotoxicity was added to each well using a Bioraptr Flying Reagent Dispenser (FRD) workstation (Beckman Coulter, Indianapolis, IN, USA). The plates were incubated at 37C and 5% CO2 for additional 30 min, and fluorescence intensity was measured by a ViewLux plate reader (PerkinElmer, Shelton, CT).
Potency is the fitted concentration of half-maximal effect.

SMILES	Potency
CC(Cl)COP(=O)(OCC(C)Cl)OCC(C)Cl (stereo not given)	inactive
O=c1[nH]c(=O)c2ccccc2o1	inactive
C=C[C@@H](C)CCC=C(C)C	inactive
CCC(=O)OCCC(C)CCC=C(C)C (stereo not given)	inactive
Cc1ncc([N+](=O)[O-])n1CC(O)CCl (stereo not given)	inactive
FC(F)(F)/C(=N\OCC1OCCO1)c1ccc(Cl)cc1	inactive
Cc1cccc(Nc2ccncc2S(=O)(=O)NC(=O)NC(C)C)c1	inactive
O=C(CN1CCN(Cc2ccc3c(c2)OCO3)CC1)N1c2ccccc2Sc2ccccc21	29.8 µM (active)
Nc1c(NC/C=C\COc2cc(CN3CCCCC3)ccn2)c(=O)c1=O	23.7 µM (active)
c1ccc(CNc2ncnc3nc[nH]c23)cc1	inactive
Cc1nc([N+](=O)[O-])cn1-c1ccc([N+](=O)[O-])cc1	inactive
C[C@H]1O[C@H](O[C@H]2[C@H](O)[C@@H](O)[C@@H](O[C@H]3[C@H](O)[C@@H](O)[C@H](O)O[C@@H]3CO)O[C@@H]2CO)[C@H](O)[C@@H](O)[C@@H]1N[C@H]1C=C(CO)[C@@H](O)[C@H](O)[C@H]1O	inactive
CC(=O)OC(C)c1ccccc1 (stereo not given)	inactive
COCC(=O)Nc1c(I)c(C(=O)NCC(O)CO)c(I)c(C(=O)N(C)CC(O)CO)c1I (stereo not given)	inactive
CCCCCCCCCCCCC1CO1 (stereo not given)	inactive
Cc1ccc2c(c1)c1c3n2CCNC3CCC1 (stereo not given)	11.9 µM (active)
SCCSCCS	inactive
Cc1c(C(C)C)c(=O)n(-c2ccccc2)n1C	inactive
CN[C@@H]1[C@@H](O)[C@@H](O[C@@H]2[C@H](O)[C@H](O[C@H]3OC(CN)=CC[C@H]3N)[C@@H](N)C[C@H]2N)OCC1(C)O (stereo not given in full)	inactive
CC(=O)Nc1ncc([N+](=O)[O-])s1	inactive

SMILES	Potency
O=S1(=O)CCCC1	inactive
CN=C(NC#N)NCCSCc1csc(N=C(N)N)n1	inactive
NC(=O)C1(N2CCCCC2)CCN(CCCC(=O)c2ccc(F)cc2)CC1	inactive
C=CCOCC(O)CCl (stereo not given)	inactive
CCOC(=O)OCC/C(SC(=O)OCC)=C(\C)N(C=O)Cc1cnc(C)nc1N	inactive
CCCCCCCCCCCCCC(=O)OC	inactive
Nc1ccnc(=O)[nH]1	inactive
CN(C)CCCNCCC#N	inactive
CN(C1CCCCC1)S(=O)(=O)c1ccccc1N	inactive
COc1ccc(OC)c(NC(=O)CC(C)=O)c1	inactive
CCCCOC(=O)C(=O)OCCCC	inactive
Cc1ccccc1C(=O)N1CC/C(=N\OS(=O)(=O)O)c2ccc(Cl)cc21	inactive
CCCCC(C)C(=O)O (stereo not given)	inactive
CCCCCCCCCCCCOC(C)=O	inactive
CCCCC(=O)N(C)C	inactive
CC(C)COC(=O)COc1ccc(Cl)cc1Cl	inactive
NC(=O)NC(=O)Cc1ccccc1	inactive
CCCCCCCC/C=C\CCCCCCCC(=O)OC[C@@H](O)[C@H]1OC[C@H](O)[C@H]1O	inactive
F[Si-2](F)(F)(F)(F)F	inactive
C=CC(C)(O)CC/C=C(\C)CC (stereo not given)	inactive
